# In the antibiotic and cytotoxicity screens of Wong et al. (2023):
# Among all 39,000 compounds or so, about 3,300 (8.5%) were called active. This is one part of a sample in which actives are shown more often than they occur.
# System: HepG2
# Experiment: cytotoxicity call (relative viability < 0.9)
# Conditions: 10 µM
row,SMILES,cytotoxicity call
1,COc1ccc(NC(=O)N(C)C[C@H]2Oc3c(NC(=O)Nc4ccc(C(F)(F)F)cc4)cccc3C(=O)N([C@@H](C)CO)C[C@H]2C)cc1,active
2,COc1ccccc1C#Cc1cnc2c(c1)C(=O)N([C@H](C)CO)C[C@@H](C)[C@H](CN(C)S(=O)(=O)c1cn(C)cn1)O2,active
3,CC(C)CN1C(=O)[C@@]2(c3ccc([N+](=O)[O-])cc3)CC(=O)N(CC3C4CC5CC(C4)CC3C5)[C@@H]2c2ccc(CO)cc21 (stereo partly specified),inactive
4,Nc1cc([N+](=O)[O-])ccc1C(=O)O,inactive
5,O=C1CNCCN1C1CCCC1,inactive
6,C[C@@H]1CO[C@]2(O[C@H]3C[C@H]4[C@H]5C[C@H](O[C@H]6O[C@@H](C)[C@@H](O)[C@@H](O[C@@H]7O[C@@H](C)[C@H](O)[C@@H](O)[C@H]7O)[C@@H]6O)[C@H]6C[C@@H](O)CC[C@]6(C)[C@@H]5CC[C@]4(C)[C@H]3[C@@H]2C)[C@@H](O)C1,inactive
7,C[C@@H]1CN([C@@H](C)CO)C(=O)c2cc(NC(=O)c3ccccc3)ccc2O[C@@H](C)CCCCO[C@H]1CN(C)Cc1ccncc1,inactive
8,C[C@@H]1CN([C@H](C)CO)C(=O)c2cc(NC(=O)Nc3ccc(C(F)(F)F)cc3)ccc2O[C@H]1CN(C)C(=O)Nc1ccc2c(c1)OCO2,inactive
9,C[C@H](CO)N1C[C@H](C)[C@H](CN(C)C(=O)Nc2ccc(C(F)(F)F)cc2)OCCCC[C@H](C)Oc2ccc(N(C)C)cc2C1=O,inactive
10,C[C@@H]1CN([C@H](C)CO)C(=O)c2cccc(NS(C)(=O)=O)c2O[C@@H]1CN(C)C(=O)Nc1ccc2c(c1)OCO2,inactive
11,Cc1ccc(S(=O)(=O)Nc2ccc3c(c2)C(=O)N([C@H](C)CO)C[C@@H](C)[C@H](CN(C)C(=O)Nc2ccccc2)OCCCC[C@@H](C)O3)cc1,inactive
12,C[C@@H]1CCCCO[C@H](CN(C)Cc2ccncc2)[C@@H](C)CN([C@@H](C)CO)C(=O)c2cc(NC(=O)Nc3ccc4c(c3)OCO4)ccc2O1,inactive
13,C[C@@H]1CN([C@H](C)CO)C(=O)c2cc(NS(=O)(=O)c3ccc(Cl)cc3)ccc2O[C@@H]1CN(C)Cc1ccc(Oc2ccccc2)cc1,active
14,C[C@@H]1CCCCO[C@@H](CN(C)CC2CC2)[C@@H](C)CN([C@H](C)CO)C(=O)c2cc(NS(=O)(=O)c3cn(C)cn3)ccc2O1,inactive
15,C[C@@H]1CCCCO[C@@H](CN(C)C(=O)c2ccncc2)[C@H](C)CN([C@H](C)CO)C(=O)c2cc(NS(=O)(=O)c3cn(C)cn3)ccc2O1,inactive
16,COc1ccc(S(=O)(=O)Nc2ccc3c(c2)C(=O)N([C@@H](C)CO)C[C@H](C)[C@@H](CN(C)C(=O)Nc2cccc4ccccc24)OCCCC[C@H](C)O3)cc1,inactive
17,O=C(NCCCN1CCOCC1)Nc1ccc(Cc2ccc(NC(=O)NCCCN3CCOCC3)cc2)cc1,inactive
18,Cc1ccc(S(=O)(=O)Nc2cccc3c2O[C@@H](CN(C)S(=O)(=O)c2ccc(F)cc2)[C@H](C)CN([C@@H](C)CO)C3=O)cc1,inactive
19,COc1ccc(CC(N)C(=O)NC2C(CO)OC(n3cnc4c(N(C)C)ncnc43)C2O)cc1.Cl.Cl (stereo unspecified),active

row,SMILES,cytotoxicity call
1,C[C@H]1CCCCO[C@H](CN(C)Cc2ccccc2)[C@@H](C)CN([C@@H](C)CO)C(=O)c2cc(NC(=O)Cc3ccccc3)ccc2O1,inactive
2,C[C@H](CO)N1C[C@H](C)[C@@H](CN(C)Cc2ccc(C(=O)Nc3ccccc3N)cc2)Oc2c(NC(=O)c3ccc(-c4nccs4)cc3)cccc2C1=O,inactive
3,CC(C)NC(=O)N(C)C[C@@H]1OCCCC[C@H](C)Oc2ccc(NC(=O)Nc3cccc4ccccc34)cc2C(=O)N([C@@H](C)CO)C[C@H]1C,inactive
4,Cc1ccc(S(=O)(=O)Nc2ccc3c(c2)C(=O)N([C@H](C)CO)C[C@@H](C)[C@H](CN(C)S(=O)(=O)c2ccc(C)cc2)OCCCC[C@@H](C)O3)cc1,inactive
5,COc1ccc(S(=O)(=O)N(C)C[C@@H]2Oc3ncc(-c4ccncc4)cc3C(=O)N([C@H](C)CO)C[C@H]2C)cc1,inactive
6,COCCNC(=O)C[C@@H]1CC[C@@H]2[C@@H](COc3ccc(NC(=O)Nc4cccc(F)c4)cc3C(=O)N2C)O1,inactive
7,C[C@@H]1CN([C@H](C)CO)C(=O)c2cc(NC(=O)Nc3ccc(F)cc3)ccc2O[C@H]1CN(C)Cc1ccc(-c2ccccc2)cc1,inactive
8,Cc1noc(C)c1S(=O)(=O)Nc1ccc2c(c1)C(=O)N([C@@H](C)CO)C[C@H](C)[C@H](CN(C)C(=O)Nc1cccc3ccccc13)OCCCC[C@H](C)O2,inactive
9,C[C@@H]1CN([C@@H](C)CO)C(=O)c2cc(NS(=O)(=O)c3cn(C)cn3)ccc2O[C@@H](C)CCCCO[C@@H]1CN(C)C,inactive
10,COc1ccc(NC(=O)Nc2ccc3c(c2)CC(=O)N([C@@H](C)CO)C[C@@H](C)[C@H](CN(C)CC2CCCCC2)O3)cc1,active
11,Cc1ccc(S(=O)(=O)Nc2cccc3c2O[C@H](CN(C)S(=O)(=O)c2cn(C)cn2)[C@@H](C)CN([C@@H](C)CO)C3=O)cc1,inactive
12,Cc1ccc(S(=O)(=O)Nc2ccc3c(c2)C(=O)N([C@@H](C)CO)C[C@H](C)[C@@H](CN(C)C(=O)Nc2ccccc2)OCCCC[C@H](C)O3)cc1,active
13,CNC(C)C1CCC(N)C(OC2C(N)CC(N)C(OC3OCC(C)(O)C(NC)C3O)C2O)O1.O=S(=O)(O)O (stereo unspecified),active
14,COC1=C2C[C@H](C)C[C@H](OC)[C@@H](O)[C@H](C)/C=C(\C)[C@H](OC(N)=O)[C@H](OC)/C=C/C=C(\C)C(=O)NC(=CC1=O)C2=O,active
15,CNC(=O)C[C@@H]1CC[C@@H]2[C@H](COC[C@@H](O)CN2C(=O)c2ccc3c(c2)OCO3)O1,inactive
16,Cc1nc2[nH]c(C)c(CCC(=O)O)c(=O)n2n1,inactive
17,N#C[C@@H]1[C@@H](c2ccc(C#Cc3ccccn3)cc2)[C@H](CO)N1C(=O)CN1CCOCC1,inactive
18,O=C(C[C@@H]1C=C[C@H](NS(=O)(=O)c2ccc(F)cc2)[C@H](CO)O1)N1CCC(Cc2ccccc2)CC1,inactive
19,CC#CC(=O)NS(=O)(=O)c1ccccc1,inactive

row,SMILES,cytotoxicity call
1,C[C@@H]1CN([C@H](C)CO)S(=O)(=O)c2ccc(/C=C/c3ccccc3)cc2O[C@@H]1CN(C)C(=O)CN1CCOCC1,inactive
2,C[C@@H]1CN([C@@H](C)CO)C(=O)c2cc(NC(=O)Cn3cnnn3)ccc2O[C@@H]1CN(C)S(=O)(=O)c1ccc(F)cc1,inactive
3,NC(=O)NCC#Cc1ccc2c(c1)[C@]1(C(=O)N2)[C@H](C(=O)N2CCCCCCC2)[C@H]2C(=O)O[C@H](c3ccccc3)[C@H](c3ccccc3)N2[C@@H]1c1ccccc1OCCO,inactive
4,C[C@@H]1CN([C@@H](C)CO)C(=O)c2cc(NS(=O)(=O)c3cn(C)cn3)ccc2O[C@@H](C)CCCCO[C@H]1CN(C)Cc1ccc(C(F)(F)F)cc1,inactive
5,COCC#Cc1ccc2c(c1)O[C@@H](CN(C)C(=O)c1ccccc1)[C@H](C)CN([C@H](C)CO)S2(=O)=O,inactive
6,C[C@H]1CN([C@@H](C)CO)C(=O)Cc2cc(NS(C)(=O)=O)ccc2O[C@H]1CN(C)C,inactive
7,COc1ccc(NC(=O)N(C)C[C@H]2OCCCC[C@@H](C)Oc3ccc(NS(=O)(=O)c4ccc(C)cc4)cc3C(=O)N([C@@H](C)CO)C[C@@H]2C)cc1,inactive
8,C[C@H](CO)N1C[C@H](C)[C@H](CN(C)Cc2ccc(Cl)c(Cl)c2)OCCCC[C@H](C)Oc2ccc(NC(=O)NC3CCCCC3)cc2C1=O,active
9,Cc1ccc(S(=O)(=O)Nc2ccc3c(c2)C(=O)N([C@H](C)CO)C[C@@H](C)[C@@H](CN(C)C(=O)c2ccccc2)OCCCC[C@@H](C)O3)cc1,inactive
10,COc1ccc(S(=O)(=O)N(C)C[C@@H]2OCCCC[C@H](C)Oc3ccc(NS(=O)(=O)c4ccc(Cl)cc4)cc3C(=O)N([C@H](C)CO)C[C@H]2C)cc1,active
11,C[C@@H]1CN([C@H](C)CO)C(=O)c2c(c3ccccc3n2C)-c2ccccc2CO[C@@H]1CN(C)Cc1ccccc1,active
12,CCCCC(=O)C1CCC(c2ccc(Cl)cc2)CC1 (stereo unspecified),inactive
13,N[C@@H](COCc1ccccc1)C(=O)O,inactive
14,C[C@H](CO)N1C[C@H](C)[C@H](CN(C)Cc2ccc(C(F)(F)F)cc2)Oc2ccc(NC(=O)CCCCCC(=O)Nc3ccccc3N)cc2C1=O,inactive
15,C=C[C@](C)(O)CC/C=C(\C)C(=O)O[C@@H]1[C@@H](O[C@@](C)(C=C)CC/C=C(\C)C(=O)O[C@H]2C[C@@]3(C(=O)O[C@H]4OC[C@@H](O[C@H]5O[C@@H](CO)[C@@H](O)[C@@H](O[C@H]6O[C@@H](CO)[C@@H](O[C@H]7O[C@@H](CO)[C@@H](O)[C@@H](O)[C@@H]7O)[C@@H](O)[C@@H]6O)[C@@H]5O)[C@@H](O)[C@@H]4O)[C@@H](O)C[C@@]4(C)C(=CC[C@H]5[C@@]6(C)CC[C@@H](O[C@H]7O[C@@H](CO)[C@@H](O[C@H]8O[C@@H](CO)[C@@H](O)[C@@H](O[C@H]9OC[C@@H](O)[C@@H](O)[C@@H]9O)[C@@H]8O)[C@@H](O)[C@@H]7O)C(C)(C)[C@@H]6CC[C@@]54C)[C@@H]3CC2(C)C)OC[C@@H](O)[C@H]1O,active
16,C[C@@H]1CN([C@@H](C)CO)C(=O)c2cccc(NS(C)(=O)=O)c2O[C@H]1CN(C)Cc1ccc2c(c1)OCO2,inactive
17,Nc1ccc(-c2ccco2)cc1,inactive
18,NC(=O)CN1CCCCCC1=O,inactive
